Results published in PubChem BioAssay (NCI).
Compounds without any hit were thinned out: in the full panel of roughly 83,000, 20% have a hit.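 How to read the values: 0–100, growth inhibition (40 = 60% inhibited); 0, no net growth; -100 to 0, cell death (-40 = 40% of starting cells died; -100 = all dead).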 A number with no mark means an inactive call. Calls of active or inactive are those of the source. How the source made its calls: active means growth percent below 10; inactive means the rest.

System: HL-60(TB) leukemia
Assay: NCI-60 one-dose screen, 48 h (100 = growth as untreated, 0 = no growth, -100 = all killed)
Conditions: 10 µM unless noted

Compound | growth
CCNCCNc1cc(-c2cccc(C(F)(F)F)c2)c(C#N)c2nc3ccccc3n12 | -58.7% (active)
CC1(C)OC2C(CO)OC(n3ccc(=O)[nH]c3=O)C2O1 (stereo not drawn) | 105%
O=[N+]([O-])c1ccc(Sc2nc(Cl)nc(NC3CCCC3)n2)cc1 | -26% [100 µM] (active)
